# According to PubChem BioAssay (EPA / NIEHS):
# Values joined by “and” are separate entries in the source; they are usually repeats but may differ in a detail not shown here. Identical values can stand only once. Results filed as inconclusive are left out. A structure can be active in one record and inactive in another. Active and inactive are the calls of the source. How the source made its calls: active means hit-call score of the fitted dose curve at least 0.9, where 1 is the maximum; inconclusive means response in the unintended direction; inactive means score below 0.9.
# Key:
# [1] = LTEA_HepaRG_LDH_cytotoxicity: Cytotoxicity Assessment in the Life Technologies and Expression Analysis (LTEA) Assay (AID 2283563);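 on AC50: LDH activity released into spent culture medium as a marker of cell death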
# Method in brief: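 Cells were thawed and plated for 48 h. Medium was then replaced with serum-free induction medium. Chemicals (8 half-log points, maximum 100 uM, 0.5% DMSO) were added in duplicate for 48 h, after which spent medium was assayed for LDH.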
# [2] = ATG_XTT_Cytotoxicity: Cytotoxicity Assessment in the Attagene TRANS-FACTORIAL HepG2 Assay (AID 2283584)
# Method in brief: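 Cells: human HepG2, transiently transfected with MRTU reporter constructs. Exposure 24 h. Readout: XTT, cell number. Baseline/neg ctrl DMSO; loss-of-signal scored.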
# [3] = TOX21_p53_BLA_p2_viability: Viability Assessment in the Tox21 HCT-116 p53 Agonism Beta-lactamase Assay, Phase 2 (AID 2283591);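 further: compound exposure lasted 16 h at 37 °C; actives lower the ATP signal meaning cytotoxicity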
# Method in brief: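 HCT116 p53-bla cells, 4000/well, dosed after 5 h plating (217-fold dilution of DMSO stocks) and incubated 16 h at 37C. Viability taken as cellular ATP by CellTiter-Glo luminescence after 30 min RT; signal loss marks cytotoxicity.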
# [4] = biological target: Cellular tumor antigen p53 (Homo sapiens) (UniProt P04637); assay: TOX21_p53_BLA_p2_ratio: Tox21 HCT-116 p53 Agonism Beta-lactamase Assay, Ratio, Phase 2 (AID 2283592)
# Cellular tumor antigen p53 (Homo sapiens), sequence (P04637 whole entry, looked up): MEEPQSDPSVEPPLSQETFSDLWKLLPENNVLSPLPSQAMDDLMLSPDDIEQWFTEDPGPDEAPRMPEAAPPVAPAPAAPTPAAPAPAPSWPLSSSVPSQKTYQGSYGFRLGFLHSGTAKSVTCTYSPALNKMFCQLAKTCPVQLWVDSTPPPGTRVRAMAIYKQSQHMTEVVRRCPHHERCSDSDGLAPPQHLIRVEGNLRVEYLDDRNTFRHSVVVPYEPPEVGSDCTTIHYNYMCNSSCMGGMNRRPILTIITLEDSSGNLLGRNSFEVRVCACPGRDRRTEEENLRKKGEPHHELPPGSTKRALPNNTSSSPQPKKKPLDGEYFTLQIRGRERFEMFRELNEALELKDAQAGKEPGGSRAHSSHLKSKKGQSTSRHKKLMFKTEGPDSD
# Method in brief: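 HCT116 p53-bla; 4000 cells/well; 5 h pre-incubation; cpd in DMSO, 217-fold dilution; 16 h 37C/5% CO2; CCF4-AM 2 h RT; Ex 405, Em 460/530 ratio; DMSO = baseline; positive fitting direction.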
# [5] = biological target: Cellular tumor antigen p53 (Homo sapiens) (UniProt P04637); assay: TOX21_p53_BLA_p3_ratio: Tox21 HCT-116 p53 Agonism Beta-lactamase Assay, Ratio, Phase 3 (AID 2283596)
# Method in brief: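 HCT116 p53-bla cells (4000/well) given compound in DMSO (217-fold dilution) after 5 h, incubated 16 h at 37C. CCF4-AM substrate 2 h at room temperature; 460/530 nm emission ratio, gain fitted against DMSO.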
# [6] = TOX21_p53_BLA_p4_viability: Viability Assessment in the Tox21 HCT-116 p53 Agonism Beta-lactamase Assay, Phase 4 (AID 2283597);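 further: hits lower the luminescence signal meaning cytotoxicity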
# Method in brief: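 Cells plated, 5 h pre-incubation; DMSO compounds pinned (217-fold dilution); 16 h, 37C/5% CO2; CCF4-AM 2 h RT; CellTiter-Glo 30 min RT; luminescence read.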
# [7] = biological target: Cellular tumor antigen p53 (Homo sapiens) (UniProt P04637); assay: TOX21_p53_BLA_p5_ratio: Tox21 HCT-116 p53 Agonism Beta-lactamase Assay, Ratio, Phase 5 (AID 2283599)
# Method in brief: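 HCT-116 p53-bla cells (4000/well) plated 5 h, dosed with compound (217-fold DMSO dilution) for 16 h at 37 C; CCF4-AM substrate 2 h at room temperature. Activity is the 460/530 nm emission ratio (405 nm excitation), fitted in gain-of-signal direction versus DMSO.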
# [8] = TOX21_p53_BLA_p5_viability: Viability Assessment in the Tox21 HCT-116 p53 Agonism Beta-lactamase Assay, Phase 5 (AID 2283600)
# Method in brief: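 4000 cells/well; 5 h pre-incubation; DMSO compounds pin-transferred, 217-fold dilution; 16 h, 37C/5% CO2; CCF4-AM 2 h RT; CellTiter-Glo 30 min RT; luminescence.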
# [9] = Tanguay_ZF_120hpf_MORT_legacy: (Legacy) Oregon State University Tanguay Lab 120 Hour Post-fertilization zebrafish Assay for Mortality (AID 2283633);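 on AC50: fitted as increase in binary mortality versus DMSO negative control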
# Method in brief: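 5D WT zebrafish, chorion removed 4 hpf; 1 embryo/well from 6 hpf; static exposure to 120 hpf, 28C, dark, sealed. Final DMSO 0.64%. Readout: binary mortality, brightfield, 24 + 120 hpf; DMSO as negative control.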
# [10] = Tanguay_ZF_120hpf_YSE_legacy: (Legacy) Oregon State University Tanguay Lab 120 Hour Post-fertilization zebrafish Assay for Yolk Sac Edema (AID 2283634);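 on AC50: actives raise the incidence of yolk sac edema above the DMSO baseline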
# Method in brief: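 Dechorionate (pronase, 4 hpf) → place one 6 hpf embryo per well → static compound exposure, sealed and foil-covered, 28C, to 120 hpf → record yolk sac edema as present or absent. Final DMSO 0.64%.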
# [11] = Tanguay_ZF_120hpf_AXIS_legacy: (Legacy) Oregon State University Tanguay Lab 120 Hour Post-fertilization zebrafish Assay for Body Axis Malformation (AID 2283635);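 on AC50: potency for an increased fraction of larvae scored with body axis malformation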
# Method in brief: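 Chorion is removed with pronase at 4 hpf, then single 6 hpf embryos are dosed (final DMSO 0.64%) and held statically at 28C in sealed, foil-covered plates. At 120 hpf body axis malformation is recorded as present or absent.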
# [12] = Tanguay_ZF_120hpf_EYE_legacy: (Legacy) Oregon State University Tanguay Lab 120 Hour Post-fertilization zebrafish Assay for Eye Malformation (AID 2283636);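 further: binary presence or absence of eye malformation scored by brightfield in 120 hpf larvae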
# Method in brief: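 Dechorionated Tropical 5D zebrafish embryos, one per well from 6 hpf, static exposure to 120 hpf at 28C, 0.64% DMSO. Eye malformation scored present/absent by brightfield; dead embryos not scored.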
# [13] = Tanguay_ZF_120hpf_SNOU_legacy: (Legacy) Oregon State University Tanguay Lab 120 Hour Post-fertilization zebrafish Assay for Snout Malformation (AID 2283637)
# Method in brief: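 Dechorionated tropical 5D wild-type zebrafish embryos exposed statically from 6 to 120 hpf at 28C, one per well, in 0.64% DMSO. Snout malformation scored as present/absent by brightfield at 120 hpf; dead embryos not scored.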
# [14] = Tanguay_ZF_120hpf_JAW_legacy: (Legacy) Oregon State University Tanguay Lab 120 Hour Post-fertilization zebrafish Assay for Jaw Malformation (AID 2283638);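 on AC50: active means more embryos with jaw malformation than DMSO controls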
# Method in brief: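 Steps: dechorionate 4 hpf embryos (pronase); plate 1/well at 6 hpf; add test chemical, 0.64% DMSO final; seal, cover, hold at 28C statically to 120 hpf; score jaw defect presence/absence microscopically. Dead embryos not scored.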
# [15] = Tanguay_ZF_120hpf_OTIC_legacy: (Legacy) Oregon State University Tanguay Lab 120 Hour Post-fertilization zebrafish Assay for Otic Vesicle Malformation (AID 2283639)
# Method in brief: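 Otic vesicle malformation is read as a yes/no morphology call at 120 hpf. Exposure is static at 28C with 0.64% (vol/vol) DMSO; embryos that die are excluded from non-mortality endpoints.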
# [16] = Tanguay_ZF_120hpf_PE_legacy: (Legacy) Oregon State University Tanguay Lab 120 Hour Post-fertilization zebrafish Assay for Pericardial Edema (AID 2283640);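 on AC50: potency for increased incidence of pericardial edema versus DMSO baseline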
# Method in brief: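 Embryos from wild-type 5D adults were staged, then dosed in 0.64% DMSO. They were kept sealed in the dark at 28C until 120 hpf. Pericardial edema was then recorded as present or absent.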
# [17] = Tanguay_ZF_120hpf_BRAI_legacy: (Legacy) Oregon State University Tanguay Lab 120 Hour Post-fertilization zebrafish Assay for Brain Malformation (AID 2283641)
# Method in brief: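 Wild-type 5D larvae, static waterborne exposure to 120 hpf, 28C, 0.64% v/v DMSO. Brightfield scoring of brain defects, binary; dead embryos excluded. Positive ctrl 5uM trimethyltin chloride.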
# [18] = Tanguay_ZF_120hpf_SOMI_legacy: (Legacy) Oregon State University Tanguay Lab 120 Hour Post-fertilization zebrafish Assay for Somite Malformation (AID 2283647)
# Method in brief: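 Read-out: presence or absence of somite malformation in 120 hpf larvae, gain-of-signal relative to DMSO baseline. Embryos lacked chorion (pronase, 4 hpf) and were exposed statically from 6 hpf at 28C; dead larvae not scored.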
# [19] = TOX21_p53_BLA_p3_viability: Viability Assessment in the Tox21 HCT-116 p53 Agonism Beta-lactamase Assay, Phase 3 (AID 2283593);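 further: cells exposed to compound for 16 h before reading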
# Method in brief: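 HCT116 cells, 4000/well, dosed 5 h after plating by pin transfer (217-fold dilution from DMSO stock) and incubated 16 h at 37C, 5% CO2. Viability read as ATP luminescence with CellTiter-Glo after 30 min at room temperature.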
# [20] = biological target: Cellular tumor antigen p53 (Homo sapiens) (UniProt P04637); assay: TOX21_p53_BLA_p4_ratio: Tox21 HCT-116 p53 Agonism Beta-lactamase Assay, Ratio, Phase 4 (AID 2283601)
# Method in brief: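 HCT-116 p53 beta-lactamase reporter cells (4000/well) preincubated 5 h, then compound (217-fold dilution of DMSO stock) for 16 h at 37C. CCF4-AM substrate added 2 h at room temperature; 460/530 nm emission ratio fitted upward versus DMSO.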
smiles,measurement,setting,value
CSC(=O)c1c(C(F)F)nc(C(F)(F)F)c(C(=O)SC)c1CC(C)C,AC50,[1],78.7 µM (active)
same,outcome,[2],inactive
same,outcome,[3],inactive
same,outcome,[4],inactive
same,outcome,[5],inactive
same,outcome,[6],inactive
same,outcome,[7],inactive
same,outcome,[8],inactive
same,outcome,[9],inactive
same,outcome,[10],inactive
same,outcome,[11],inactive
same,outcome,[12],inactive
same,outcome,[13],inactive
same,outcome,[14],inactive
same,outcome,[15],inactive
same,outcome,[16],inactive
same,outcome,[17],inactive
same,outcome,[18],inactive
COCC(=O)N(c1c(C)cccc1C)C(C)C(=O)OC (stereo not drawn),outcome,[1],inactive
same,outcome,[3],inactive
same,outcome,[4],inactive
same,outcome,[19],inactive
same,outcome,[5],inactive
same,outcome,[6],inactive
same,outcome,[7],inactive
same,outcome,[8],inactive
same,outcome,[20],inactive
same,outcome,[9],inactive
same,outcome,[10],inactive
same,outcome,[11],inactive
same,outcome,[13],inactive
same,outcome,[14],inactive
same,outcome,[16],inactive
same,outcome,[17],inactive
same,outcome,[18],inactive
CC1(C)C(C(=O)OC(C#N)c2cccc(Oc3ccccc3)c2)C1(C)C (stereo not drawn),outcome,[1],inactive
same,outcome,[3],inactive
same,outcome,[4],inactive
same,outcome,[19],inactive
same,outcome,[5],inactive
same,outcome,[6],inactive
same,outcome,[7],inactive
same,outcome,[8],inactive
same,outcome,[20],inactive
same,outcome,[9],inactive
same,outcome,[10],inactive
same,outcome,[11],inactive
same,outcome,[12],inactive
same,outcome,[13],inactive
same,outcome,[14],inactive
same,outcome,[15],inactive
same,outcome,[16],inactive
same,outcome,[17],inactive
same,outcome,[18],inactive
C=CCOC(=O)C(C)(C)OC(=O)c1cc(-n2c(=O)cc(C(F)(F)F)n(C)c2=O)ccc1Cl,outcome,[1],inactive
same,outcome,[3],inactive
same,outcome,[4],inactive
same,outcome,[5],inactive
same,outcome,[6],inactive
same,outcome,[7],inactive
same,outcome,[8],inactive
same,outcome,[20],inactive
same,outcome,[9],inactive
same,outcome,[10],inactive
same,outcome,[11],inactive
same,outcome,[12],inactive
same,outcome,[13],inactive
same,outcome,[14],inactive
same,outcome,[16],inactive
same,outcome,[17],inactive
COC(=O)NS(=O)(=O)c1ccc(N)cc1,outcome,[1],inactive
same,outcome,[3],inactive
same,outcome,[4],inactive
same,outcome,[19],inactive
same,outcome,[5],inactive
same,outcome,[7],inactive
same,outcome,[20],inactive
same,outcome,[9],inactive
same,outcome,[10],inactive
same,outcome,[11],inactive
same,outcome,[12],inactive
same,outcome,[13],inactive
same,outcome,[14],inactive
same,outcome,[16],inactive
same,outcome,[17],inactive
COCC(C)N(C(=O)CCl)c1c(C)csc1C (stereo not drawn),outcome,[1],inactive
same,outcome,[3],inactive
same,outcome,[4],inactive
same,outcome,[5],inactive
same,outcome,[6],inactive
same,outcome,[7],inactive
same,outcome,[8],inactive
same,outcome,[20],inactive
same,AC50,[9],36.4 µM (active)
same,AC50,[10],18.3 µM (active)
same,AC50,[11],27.3 µM (active)
same,AC50,[12],24.8 µM (active)
same,AC50,[13],8.23 µM (active)
same,AC50,[14],25.6 µM (active)
same,AC50,[15],8.94 µM (active)
same,AC50,[16],31 µM (active)
same,AC50,[17],8.88 µM (active)
same,AC50,[18],30.4 µM (active)
Nc1c(Cl)c(Cl)nc(C(=O)O)c1Cl,outcome,[1],inactive
same,outcome,[3],inactive
same,AC50,[4],75.6 µM (active)
same,outcome,[19],inactive
same,outcome,[5],inactive
same,outcome,[6],inactive
same,outcome,[7],inactive
same,outcome,[8],inactive
same,outcome,[20],inactive
same,outcome,[9],inactive
same,outcome,[14],inactive
same,outcome,[15],inactive
same,outcome,[16],inactive
same,outcome,[17],inactive
OC(c1ccc(Cl)cc1)(c1ccc(Cl)cc1)C(Cl)(Cl)Cl,AC50,[1],74.3 µM (active)
same,AC50,[3],77.9 µM (active)
same,outcome,[4],inactive
same,AC50,[19],38.8 µM (active)
same,AC50,[5],49.6 µM (active)
same,AC50,[6],86.7 µM (active)
same,AC50,[7],89.8 µM (active)
same,AC50,[8],71 µM (active)
same,outcome,[20],inactive
same,outcome,[9],inactive
same,outcome,[13],inactive
same,outcome,[14],inactive
same,outcome,[15],inactive
same,outcome,[16],inactive
same,outcome,[17],inactive
CO/N=C(/C1=NOCCO1)c1ccccc1Oc1ncnc(Oc2ccccc2Cl)c1F,AC50,[1],33 µM (active)
same,outcome,[3],inactive
same,AC50,[4],3.05 µM (active)
same,outcome,[19],inactive
same,outcome,[5],inactive
same,outcome,[6],inactive
same,outcome,[7],inactive
same,outcome,[8],inactive
same,outcome,[20],inactive
same,AC50,[9],2.4 µM (active)
same,outcome,[10],inactive
same,AC50,[11],5.15 µM (active)
same,outcome,[12],inactive
same,outcome,[14],inactive
same,AC50,[16],0.936 µM (active)
same,outcome,[17],inactive
same,outcome,[18],inactive
O=C1C2CC=CCC2C(=O)N1SC(Cl)(Cl)Cl (stereo not drawn),AC50,[1],74.5 µM (active)
same,AC50,[3],25.6 µM (active)
same,outcome,[3],inactive
same,AC50,[4],4.12 µM (active) and 7.62 µM (active)
same,outcome,[4],inactive
same,outcome,[19],inactive
same,AC50,[5],77.7 µM (active) and 6.5 µM (active)
same,outcome,[5],inactive
same,AC50,[6],18.1 µM (active)
same,outcome,[6],inactive
same,AC50,[7],19.5 µM (active)
same,outcome,[7],inactive
same,outcome,[8],inactive
same,AC50,[20],10.3 µM (active)
same,outcome,[20],inactive
same,AC50,[9],25.1 µM (active)
same,outcome,[10],inactive
same,outcome,[11],inactive
same,outcome,[13],inactive
same,outcome,[14],inactive
same,outcome,[15],inactive
same,outcome,[16],inactive
same,outcome,[17],inactive
same,outcome,[18],inactive
